From PubChem
BoNT F protease: blocks Botulinum neurotoxin F light chain protease | AID 588497 | hit rate 0.22% among 360,000 | Multiplex microsphere protease cleavage assay, flow cytometry | inhibition, % at 10 µM; in the data active means inhibition above about 35%, passing the limit was not always enough; inconclusive means no clear call, values can overlap the other calls; further: plate controls were buffer without enzyme for full effect and enzyme alone for no effect
Anthrax LF prot: anthrax lethal factor protease inhibition; P15917; multiplex microsphere protease cleavage assay, LF; inhibition, % at 10 µM; hit rate 0.12% among 360,000; AID 588501; further: plate controls were buffer without enzyme for full effect and enzyme alone for no effect
Target sequence (P15917 whole entry, looked up): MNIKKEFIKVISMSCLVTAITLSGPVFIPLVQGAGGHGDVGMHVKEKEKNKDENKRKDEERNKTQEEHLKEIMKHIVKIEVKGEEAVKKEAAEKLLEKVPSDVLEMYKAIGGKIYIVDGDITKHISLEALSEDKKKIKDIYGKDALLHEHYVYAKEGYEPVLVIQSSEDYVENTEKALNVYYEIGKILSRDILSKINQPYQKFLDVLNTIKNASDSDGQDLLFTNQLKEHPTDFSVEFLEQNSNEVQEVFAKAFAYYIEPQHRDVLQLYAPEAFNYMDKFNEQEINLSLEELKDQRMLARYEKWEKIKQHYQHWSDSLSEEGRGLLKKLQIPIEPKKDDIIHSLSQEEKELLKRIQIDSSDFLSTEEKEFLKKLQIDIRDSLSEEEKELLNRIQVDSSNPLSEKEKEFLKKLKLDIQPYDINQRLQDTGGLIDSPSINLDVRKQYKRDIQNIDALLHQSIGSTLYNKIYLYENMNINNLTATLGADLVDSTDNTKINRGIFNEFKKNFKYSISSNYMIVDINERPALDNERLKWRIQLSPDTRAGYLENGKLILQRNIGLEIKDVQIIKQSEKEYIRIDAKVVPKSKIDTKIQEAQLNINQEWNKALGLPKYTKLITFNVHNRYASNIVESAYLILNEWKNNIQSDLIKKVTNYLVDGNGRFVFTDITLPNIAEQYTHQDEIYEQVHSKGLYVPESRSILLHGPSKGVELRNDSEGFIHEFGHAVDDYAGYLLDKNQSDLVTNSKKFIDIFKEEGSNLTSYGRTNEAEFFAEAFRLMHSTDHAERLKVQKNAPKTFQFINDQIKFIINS
Bead autofluor: compound fluorescence in toxin protease inhibitor counterscreen; compound autofluorescence counterscreen, microsphere flow cytometry; active compounds read high; fluorescence intensity (no concentration beside the values); hit rate 3.1% among 360,000; AID 624483; in the data active means fluorescence intensity above about 16000; inconclusive means no clear call, values can overlap the other calls
BoNT A protease: blocks Botulinum neurotoxin A light chain protease; inhibition, % at 10 µM; multiplex microsphere protease substrate cleavage, flow cytometry; AID 588499; hit rate 0.17% among 360,000; further: plate controls were buffer without enzyme for full effect and enzyme alone for no effect
The depositor's hits bear a star; ? = inconclusive. A selection: hits, their analogues and other compounds. The true share with any hit is near 3.5%. Unless noted, no stated cut-off is given here; in the data, active means inhibition above about 30%; inconclusive means no clear call, values can overlap the other calls; inactive means below that.

SMILES | BoNT F protease | Anthrax LF prot | Bead autofluor | BoNT A protease
CSc1nnc(-c2ccc(O)cc2)n1C | 3.5 | 1.8 | 21757* | 4.6
C=CCC(=O)NC1CCCc2c1cnn2-c1cc(F)cc(F)c1 (stereo not drawn) | 1.3 | -2.8 | 3385 | -2.7
C=CCn1c(SCc2ccccc2C#N)nnc1-c1ccccc1O | 5.6 | -0.3 | 21434* | 2.5
O=C(c1ccc(CS(=O)(=O)Cc2ccc(Cl)cc2)o1)N1CCCC1 | 0.6 | -5.1 | 23181* | 1.0
CCCc1nc2n[nH]c(N)c2c2c1COC(C)(C)C2 | 2.4 | 1.0 | 21384* | 2.5
Clc1ccc2nc(-c3ccccc3)c(CN3CCOCC3)n2c1 | -2.2 | 3.8 | 23584* | -0.3
CC(NC(=O)c1cc2c(s1)CCCC2)C(C)(C)C (stereo not drawn) | 24.2 | -20.2 | 16452* | 20.3
CCn1c(CNC(=O)c2ccco2)nnc1SCC(=O)Nc1cc(C)c(C)cc1Br | 0.5 | 0.6 | 22252* | ?
Cc1cc(Cl)ccc1OCCCC(=O)N1CCN(C(=O)c2ccco2)CC1 | 8.2 | -3.9 | 21790* | 3.4
COCCn1c(SCC(=O)Nc2cccc(OC)c2)nnc1-c1ccccc1 | -8.0 | -0.4 | 8103 | -1.7
Cc1ccc(C)c(NC(=O)C2CC(=O)N(C3CCCCC3)C2)c1 (stereo not drawn) | 2.0 | -9.3 | 3041 | -0.6
CCCNC(=O)C(Cc1ccccc1)NC(=O)c1ccccc1 (stereo not drawn) | 3.1 | 2.9 | 3413 | -0.1
CCOC(=O)C1=C(C)NC(SCC(N)=O)=C(C#N)C1c1ccccc1 (stereo not drawn) | -13.1 | -3.4 | 7427 | -0.6
CC1(C)NC(=O)N(CCCCOc2ccc3ccccc3c2Cl)C1=O | -3.1 | -1.4 | 24165* | -1.1
O=C(Nc1nc2ccccc2s1)c1cccc(S(=O)(=O)N2CCc3ccccc32)c1 | -6.7 | -6.2 | 5120 | -1.0
COc1ccc(C(=O)N(CN2CCCC2=O)c2ccccc2OC)cc1OC | -2.2 | 0.1 | 23117* | -1.5
CCOc1cc(C(=O)NCc2ccncc2)cc(OCC)c1OCC | -2.3 | -1.7 | 19468* | 0.6
CC(Oc1ccccc1)C(=O)Nc1cc(Cl)ccc1-n1cncn1 (stereo not drawn) | -3.8 | -0.5 | 6614 | -1.8
CCOC(=O)c1cnn(-c2c(Cc3ccccc3)c(C)nc3c(-c4ccccc4)c(C)nn23)c1N | 4.0 | -0.2 | 22024* | 3.5
Cc1cccc(C(=O)Nc2cc(OCc3cccc(F)c3)c(Cl)cc2Cl)c1 | 0.6 | -0.4 | 19656* | ?
Clc1ccc(-c2csc(-c3cccnc3)n2)s1 | -18.3 | -8.2 | 4441 | 0.2
Cc1ccc(NC(=O)C(C)N2C(=O)C3CC=C(Cl)CC3C2=O)cc1 (stereo not drawn) | -8.3 | -0.4 | 6424 | -0.8
COc1ccccc1NC(=S)N1CCC(c2nc3ccccc3o2)CC1 | 0.2 | 0.9 | 2016 | -0.1
O=C(CNCC1CCCO1)Nc1ccccc1N1CCOCC1 (stereo not drawn) | 1.2 | -0.2 | 22897* | 1.1
O=C(c1ccco1)N1CCN(S(=O)(=O)c2ccccc2)CC1 | -19.2 | 6.3 | 3779 | -0.8
SMILES | BoNT F protease | Anthrax LF prot | Bead autofluor | BoNT A protease
COc1ccc(Cl)cc1N/C(N)=N/c1nc(CSc2ccc(C)cc2)cc(=O)[nH]1 | -2.5 | -1.0 | 23248* | 1.4
COc1ccc(OC)c(C(=O)NC(CC(N)=O)c2ccc(N3CCCCCC3)c([N+](=O)[O-])c2)c1 (stereo not drawn) | 0.0 | -4.8 | 3489 | -0.1
CN1CCN(CC(=O)Nc2c(C(=O)C3CC3)oc3ccccc23)CC1 | -0.1 | -0.6 | 22556* | 1.3
CCCCOc1cccc(-c2nnc(N)s2)c1 | -1.4 | 1.6 | 3386 | -0.3
CCOc1ccc(C(=O)NNC(=O)CN2C(=O)C3CC=CCC3C2=O)cc1OC (stereo not drawn) | 8.2 | -7.2 | 7825 | 0.9
CCNC(=O)N(C)[C@H]1C[C@H]2c3[nH]c4ccccc4c3CCN2C[C@H]1[C@H](C)O | -2.7 | 0.4 | 5598 | 1.0
CC(=O)c1cccc(N(CC(=O)N2CCCCC2)S(C)(=O)=O)c1 | 0.3 | -2.4 | 24555* | ?
Cn1c(=O)c(NCCc2ccccc2)c2c3c(cccc31)C(=O)c1ccccc1-2 | 40.7* | 47.0* | 9014 | 46.9*
CCOC(=O)c1c(NC(=O)COC(=O)c2ccc(C)s2)sc2c1CC(C)(C)NC2(C)C | -12.0 | -0.9 | 5217 | -5.1
Cc1ccccc1NC(=O)OCc1cn(-c2ccc(Cl)cc2)nn1 | 1.3 | -4.1 | 22413* | -0.1
CCc1ccccc1N1C(=O)C2C3C=CC(CC3)C2C1=O (stereo not drawn) | 3.5 | 6.5 | 3702 | 0.7
Cc1ccc(Nc2nc(N)nc(CN3CCN(C)CC3)n2)cc1 | -4.6 | -0.7 | 3047 | 0.4
CC1Oc2ccccc2N(CC(=O)N(Cc2ccccc2)Cc2ccccn2)C1=O (stereo not drawn) | -0.9 | -3.3 | 23187* | -0.5
O=C(CN1C(=O)NC2(CCCC2)C1=O)N1CCN(C(=O)c2ccco2)CC1 | 1.8 | 1.7 | 19470* | 0.6
O=C(c1ccccc1)N1N=C(C(F)(F)F)CC1(O)c1ccccc1 (stereo not drawn) | -10.9 | 38.5* | 3136 | -0.2
CC(C)CCn1c(=O)c(C(=O)Nc2ccccc2S(N)(=O)=O)c(O)c2ccccc21 | -4.6 | -3.1 | 22781* | -2.4
O=C(c1ccc(Cl)c(S(=O)(=O)N2CCCC2)c1)N1CCN(c2ncccn2)CC1 | -2.1 | 1.3 | 4823 | 0.0
Cc1cc(C)nc(N/C(=N\S(=O)(=O)Cc2ccccc2)Nc2ccc(F)c(Cl)c2)n1 | -8.4 | 1.9 | 2944 | -0.8
CCCCC(=O)Nc1ccc(C(=O)NCCc2ccccc2)cc1 | -2.3 | -3.3 | 6283 | 0.4
CCN(CC)C(=O)CSc1nnc(CCN)o1 | -2.0 | -1.8 | 23987* | -2.1
CC(=O)Nc1ccc(N2CCN(Cc3ccccc3)CC2)cc1 | 6.8 | 2.2 | 3790 | -0.2
CC(C)(C)c1ccc(CC(=O)N2CCC2(C)C(=O)NCc2ccc3c(c2)OCO3)cc1 (stereo not drawn) | 1.2 | 0.3 | 3985 | -0.6
O=C(c1ccco1)N1CCN(c2ccc(S(=O)(=O)N3CCCC3)cc2)CC1 | 0.1 | 0.8 | 22603* | -0.1
COc1cc(C(=O)NCC(c2ccc(F)cc2)N2CCOCC2)ccc1OCc1ccccc1Cl (stereo not drawn) | -1.1 | -0.3 | 6076 | 0.0
COC(=O)CN(C#N)c1nc(NC(C)C)nc(NC(C)C)n1 | -4.0 | 0.7 | 2558 | -0.7
SMILES | BoNT F protease | Anthrax LF prot | Bead autofluor | BoNT A protease
CN(C(=O)c1cccc(NC(=O)Cc2ccc(NC(=O)C3CCCN(C(=O)C4CC4)C3)cc2)c1)C1CCCC1 (stereo not drawn) | 0.0 | -2.4 | 3424 | -0.1
CC1CC(C)(C)NC(=S)N1CCCC(=O)N1CCN(c2ccc(F)cc2)CC1 (stereo not drawn) | 2.5 | -2.6 | 7352 | 0.5
O=C(c1ccoc1)N1CCN(c2cc(-c3cccc(F)c3)nc3cc(-c4cccc(Cl)c4)nn23)CC1 | -5.6 | 7.5 | 2909 | 0.0
Nc1ncnc2c1ncn2[C@@H]1O[C@H](CNCc2ccccc2OCc2ccc(Cl)cc2Cl)[C@@H](O)[C@H]1O | -1.6 | -17.3 | 3642 | 0.0
CCOC(=O)/C=c1\s/c(=C\c2c(OC)ccc3ccccc23)c(=O)n1CC(=O)NCC1CCCO1 (stereo not drawn) | -6.4 | -3.5 | 16857* | -2.0
C=CCn1c(SCC(=O)N2CCCC2)nc2cc(C(=O)NCC3CCCO3)ccc2c1=O (stereo not drawn) | 3.2 | -1.8 | 16153* | 1.0
NC(=O)NC(c1ccccc1)c1ccccc1F (stereo not drawn) | -3.3 | -2.0 | 23015* | -0.4
O=C(Nc1ccc(Cl)c(C(F)(F)F)c1)C1CCCN(S(=O)(=O)c2cnc[nH]2)C1 (stereo not drawn) | -3.9 | -2.6 | 20180* | -1.4
COc1ccc2c3c([nH]c2c1)C1(NCC3)C(=O)Nc2ccccc21 (stereo not drawn) | -12.6 | -1.9 | 4494 | -1.0
